Values joined by “and” are separate entries in the source; they are usually repeats but may differ in a detail not shown here. Equal entries are not always repeated. Inconclusive results are not listed. Where a call stands in place of a potency, no number is given. More than one record can exist for a structure, and the calls need not agree. Active and inactive are the calls of the source. Calls follow the shape of the dose curve; as a rule, active = well fitted curve in the direction sought with a large enough effect in the repeat runs; inconclusive = weak or mixed curves; inactive = no such curve, though single readings can be large; an effect the other way counts as inactive or inconclusive.
Assays:
[1] = Human pregnane X receptor (PXR) small molecule agonists, qHTS cell viability counter screen (AID 1346977); also: nearly all actives have a fitted effect of over 50% in size; also: potency is read from the fitted curve at half-maximal effect
In short: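 PXR-Luc HepG2 cells (2,000/well, 5% charcoal-stripped FBS) preincubated 5 hr, then exposed to compounds 24 hr at 37 C. Viability read in the same wells by CellTiter-Fluor fluorescence, reagent added at 23 hr, 1 hr incubation.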

[2] = Caspase-3/7 induction in HepG2 cells by small molecules, qHTS assay (AID 1346978); also: nearly all actives have a fitted effect of over 15% in size
In short: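 Wild-type HepG2 cells (2,000/well) were settled 5 h at 37 C, 5% CO2, then exposed to compounds in DMSO for 17 h. Caspase-3/7 activity was read by luminescence 30 min after adding Caspase-Glo 3/7 reagent at room temperature.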

[3] = Caspase-3/7 induction in CHO-K1 cells by small molecules, qHTS cell viability counter screen (AID 1346979); also: nearly all actives have a fitted effect of over 35% in size; also: potency is read from the fitted curve at half-maximal effect
In short: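 Wild-type CHO-K1 cells (1,500/well) treated with compound after 5 h plating; after 16 h at 37C, viability read as CellTiter-Fluor fluorescence following 1 h reagent incubation, in the same wells as the caspase read.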

[4] = Caspase-3/7 induction in CHO-K1 cells by small molecules, qHTS assay (AID 1346980); also: nearly all actives have a fitted effect of over 15% in size
In short: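 Wild-type cells were seeded at 1,500 per well and settled 5 hr at 37 C, 5% CO2, then exposed to DMSO-dissolved compounds for 17 hr. Caspase-Glo 3/7 reagent was added, and luminescence was read after 30min at room temperature.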

[5] = Caspase-3/7 induction in HepG2 cells by small molecules, qHTS cell viability counter screen (AID 1346981); also: nearly all actives have a fitted effect of over 30% in size; also: potency is read from the fitted curve at half-maximal effect
In short: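 Counter screen for cytotoxicity: HepG2 exposed 16 hr to compounds, then CellTiter-Fluor viability signal (fluorescence, 1 hr reagent incubation).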

[6] = biological target: Nuclear receptor subfamily 1 group I member 2 (Homo sapiens) (UniProt O75469); experiment: Human pregnane X receptor (PXR) small molecule agonists, qHTS assay (AID 1346982); also: nearly all actives have a fitted effect of over 35% in size; also: potency is read from the fitted curve at half-maximal effect
Sequence of Nuclear receptor subfamily 1 group I member 2 (Homo sapiens) (O75469 whole entry, looked up): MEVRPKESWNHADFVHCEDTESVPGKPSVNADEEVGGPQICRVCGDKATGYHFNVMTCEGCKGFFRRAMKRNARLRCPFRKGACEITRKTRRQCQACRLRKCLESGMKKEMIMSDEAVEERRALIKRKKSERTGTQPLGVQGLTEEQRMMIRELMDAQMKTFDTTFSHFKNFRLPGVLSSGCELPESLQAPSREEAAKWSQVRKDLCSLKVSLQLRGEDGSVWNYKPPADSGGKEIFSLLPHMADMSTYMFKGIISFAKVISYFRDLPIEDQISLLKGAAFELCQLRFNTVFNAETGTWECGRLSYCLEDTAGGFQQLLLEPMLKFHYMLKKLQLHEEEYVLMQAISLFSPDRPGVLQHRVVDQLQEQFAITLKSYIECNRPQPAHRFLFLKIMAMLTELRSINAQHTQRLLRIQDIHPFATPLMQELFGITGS
In short: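 Luminescence (ONE-Glo, 30 min RT) after 24 hr compound exposure of PXR-Luc HepG2 cells; cells rested 5 hr post-plating in 5% charcoal-stripped FBS medium.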

[7] = biological target: Nuclear receptor subfamily 1 group I member 2 (Rattus norvegicus) (UniProt Q9R1A7); experiment: Rat pregnane X receptor (rPXR) activation by small molecules, qHTS assay (AID 1346983); details: rPXR luciferase reporter cells, One-Glo luminescence, 24 h; max activation: stronger effect = higher value; also: nearly all actives have a fitted effect of over 20% in size
Sequence of Nuclear receptor subfamily 1 group I member 2 (Rattus norvegicus) (Q9R1A7 whole entry, looked up): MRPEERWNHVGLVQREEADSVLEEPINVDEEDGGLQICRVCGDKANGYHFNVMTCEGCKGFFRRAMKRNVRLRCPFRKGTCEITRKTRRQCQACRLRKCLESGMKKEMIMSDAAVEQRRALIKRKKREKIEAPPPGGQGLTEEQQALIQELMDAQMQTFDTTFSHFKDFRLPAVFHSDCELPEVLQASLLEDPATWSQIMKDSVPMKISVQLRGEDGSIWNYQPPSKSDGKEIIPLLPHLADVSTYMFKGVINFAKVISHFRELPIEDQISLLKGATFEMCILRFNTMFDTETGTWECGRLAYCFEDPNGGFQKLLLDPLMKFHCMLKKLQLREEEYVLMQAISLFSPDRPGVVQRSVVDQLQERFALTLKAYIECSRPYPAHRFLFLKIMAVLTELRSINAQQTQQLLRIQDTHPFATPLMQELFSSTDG
In short: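 Cell-based rPXR luciferase reporter assay, 2,000 cells per well, rested 5hr at 37 C before compound addition in DMSO, then 24 hr at 37 C. One-Glo reagent was added and luminescence read after 30 min at room temperature.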

[8] = biological target: Nuclear receptor subfamily 1 group I member 2 (Homo sapiens) (UniProt O75469); experiment: CYP3A4 induction through human pregnane X receptor (PXR) by small molecules, qHTS assay (AID 1346984); also: nearly all actives have a fitted effect of over 40% in size; also: potency is read from the fitted curve at half-maximal effect
In short: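 DPX-2 reporter cells; 24h cpd, 37C; Luciferin-IPA 3uM final x3h; One-Glo 30 min RT; lumi read.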

[9] = biological target: Nuclear receptor subfamily 1 group I member 2 (Homo sapiens) (UniProt O75469); experiment: Human pregnane X receptor (PXR) activation by small molecules, qHTS assay (AID 1346985); also: nearly all actives have a fitted effect of over 40% in size; also: potency is read from the fitted curve at half-maximal effect
In short: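 DPX-2 cells (HepG2 co-transfected with a PXR response element and a CYP3A4-promoter luciferase construct) were seeded at 2,000 per well, rested 5 hr at 37C, then exposed to DMSO-dissolved compounds for 24 hr. Activation was read as luciferase luminescence.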

[10] = biological target: Cytochrome P450 2D6 (Homo sapiens) (UniProt P10635); experiment: Cytochrome P450 Family 2 Subfamily D Member 6 (CYP2D6) small molecule antagonists: luciferase reporter qHTS assay (AID 1671196); also: nearly all actives have a fitted effect of over 50% in size; also: potency is read from the fitted curve at half-maximal effect
Sequence of Cytochrome P450 2D6 (Homo sapiens) (P10635 whole entry, looked up): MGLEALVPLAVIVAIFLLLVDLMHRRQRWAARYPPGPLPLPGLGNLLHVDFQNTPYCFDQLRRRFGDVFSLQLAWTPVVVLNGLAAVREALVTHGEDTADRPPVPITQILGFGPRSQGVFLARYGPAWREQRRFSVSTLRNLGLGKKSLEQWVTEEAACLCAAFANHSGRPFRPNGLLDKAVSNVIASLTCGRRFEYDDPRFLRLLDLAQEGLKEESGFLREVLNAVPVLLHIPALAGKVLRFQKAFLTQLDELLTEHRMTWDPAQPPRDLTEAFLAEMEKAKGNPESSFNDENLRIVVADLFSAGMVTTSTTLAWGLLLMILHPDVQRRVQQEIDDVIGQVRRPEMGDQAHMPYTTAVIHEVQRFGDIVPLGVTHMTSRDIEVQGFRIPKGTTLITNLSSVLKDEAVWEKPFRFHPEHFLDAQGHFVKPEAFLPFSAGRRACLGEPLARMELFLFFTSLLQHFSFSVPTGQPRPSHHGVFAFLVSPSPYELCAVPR
In short: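 Inhibition of CYP2D6 was gauged by loss of luminescence, since light produced tracks the luciferin generated from a proluciferin substrate. A 10 min room-temperature preincubation preceded 1 h NADPH-supported turnover.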

Row | SMILES | Potency [1] | Potency [2] | Potency [3] | outcome [4] | Potency [5] | Potency [6] | max activation [7] | Potency [8] | Potency [9] | Potency [10]
1 | COc1ccccc1O | inactive | inactive | inactive | inactive | inactive | inactive | -3.23% (inactive) | inactive | inactive | inactive
2 | CN/C(=C\[N+](=O)[O-])NCCSCc1ccc(CN(C)C)o1 | inactive | inactive | inactive | inactive | inactive | inactive |  |  |  | inactive
3 | CC(C)=CCC/C(C)=C/CO | inactive | inactive | inactive | inactive | inactive |  |  |  |  | 
4 | NC(=O)NO | inactive | inactive | inactive | inactive | inactive |  |  |  |  | 
5 | CCN1CCCC1=O | inactive | inactive | inactive | inactive | inactive | inactive | 3.15% (inactive) | inactive | inactive | inactive
6 | CC(C)(C)CC(C)(C)c1ccc(O)c(-n2nc3ccccc3n2)c1 | inactive | inactive | inactive | inactive | inactive | 27.7 µM (active) and 11.9 µM (active) | -2.63% (inactive) | inactive | 7.94 µM (active) | 40.5 µM (active) and inactive
7 | O=C1OC(c2ccc(O)cc2)(c2ccc(O)cc2)c2ccccc21 | 50.1 µM (active) and inactive | inactive | 30.4 µM (active) and inactive | inactive | inactive | 48.2 µM (active) and 27.3 µM (active) and 23.7 µM (active) |  |  |  | 71 µM (active) and inactive
8 | COc1cc(O)c(C(=O)c2ccccc2)cc1S(=O)(=O)O | inactive | inactive | inactive and 13.3 µM (active) | inactive | inactive | inactive | -1.72% (inactive) | inactive | inactive | inactive
9 | C#C[C@]1(O)CC[C@H]2[C@@H]3CCC4=CC(=O)CC[C@@H]4[C@H]3CC[C@@]21CC | inactive | inactive | inactive and 54.5 µM (active) | inactive | inactive | 8.65 µM (active) and 54.5 µM (active) and 24.3 µM (active) | -1.1% (inactive) | inactive | inactive | inactive
10 | CC1(C)O[C@@H]2[C@@H](CO[C@@]3(COS(N)(=O)=O)OC(C)(C)O[C@@H]23)O1 | inactive | inactive | inactive | inactive | inactive | inactive | -4.73% (inactive) | inactive | inactive | inactive
11 | CN(C)Cc1cc(CN(C)C)c(O)c(CN(C)C)c1 | inactive | inactive | inactive | inactive | inactive | inactive |  |  |  | 79.6 µM (active) and inactive
12 | CCCCC/C(C=O)=C\c1ccccc1 | inactive | inactive | inactive | inactive | inactive | inactive | -0.992% (inactive) | inactive | inactive | 63.4 µM (active) and inactive
13 | CCN(CC)CCOC(=O)c1ccc(N)cc1 | inactive | inactive | inactive | inactive | inactive | inactive | -0.318% (inactive) | inactive | inactive | 5.95 µM (active) and 15.5 µM (active)
14 | CCCCCCCC(=O)OCC(O)CO (stereo not drawn) | inactive | inactive | inactive | inactive | inactive | inactive | -5.07% (inactive) | inactive | inactive | 39.9 µM (active)
15 | COc1ccc(O)cc1 | inactive | inactive | inactive | inactive | inactive | inactive | -2.37% (inactive) | inactive | inactive | 27.2 µM (active) and inactive
16 | CC(=O)CCC(C)C | inactive | inactive | inactive | inactive | inactive | inactive |  |  |  | inactive
17 | CCc1cc(C(N)=S)ccn1 | inactive | inactive | inactive | inactive | inactive |  |  |  |  | 
18 | C[C@]12C[C@H](O)[C@H]3[C@@H](CCC4=CC(=O)CC[C@@]43C)[C@@H]1CC[C@@H]2C(=O)CO | inactive | inactive | inactive | inactive | inactive | 8.65 µM (active) and 38.6 µM (active) | -5.48% (inactive) | inactive | inactive | inactive
19 | CCCCCCCCOc1ccc(C(=O)c2ccccc2)c(O)c1 | inactive | inactive | inactive | inactive | inactive | inactive | -2.91% (inactive) | inactive | inactive | inactive

Row | SMILES | Potency [1] | Potency [2] | Potency [3] | outcome [4] | Potency [5] | Potency [6] | max activation [7] | Potency [8] | Potency [9] | Potency [10]
20 | C/C=C/c1ccc(O)c(OC)c1 | inactive | inactive | inactive | inactive | inactive | inactive | 6.95% (inactive) | inactive | inactive | inactive
21 | Cc1c(N(C)CS(=O)(=O)O)c(=O)n(-c2ccccc2)n1C | inactive | inactive | inactive | inactive | inactive | inactive | -2.23% (inactive) | inactive | inactive | inactive
22 | Cc1ccc(O)c(-n2nc3ccccc3n2)c1 | inactive | inactive | inactive | inactive | inactive | 27.1 µM (active) and 27.3 µM (active) and 23.7 µM (active) | -1.88% (inactive) | inactive | 14.1 µM (active) | 31.5 µM (active) and 35.6 µM (active) and 30.9 µM (active)
23 | N[C@@H](Cc1c[nH]c2ccc(O)cc12)C(=O)O | inactive | inactive | inactive | inactive | inactive | inactive | -0.341% (inactive) | 4.47 µM (active) | inactive | 34.6 µM (active)
24 | COC(=O)c1ccc(O)cc1 | inactive | inactive | inactive | inactive | inactive | inactive | -1.51% (inactive) | inactive | inactive | inactive
25 | CCCCNC(=O)NS(=O)(=O)c1ccc(N)cc1 | inactive | inactive | inactive | inactive | inactive | inactive | -2.23% (inactive) | inactive | inactive | inactive
26 | CC(O)COc1ccccc1 (stereo not drawn) | inactive | inactive | inactive | inactive | inactive | inactive | -1.1% (inactive) | inactive | inactive | inactive
27 | CC1=NN(c2ccccc2)C(=O)C1 | inactive | inactive | inactive | inactive | inactive | inactive | -4.19% (inactive) | 25.1 µM (active) | inactive | 31.9 µM (active) and inactive
28 | CCCCCCCCCCCCCC(=O)OC(C)C | inactive | inactive | inactive | inactive | inactive | inactive | -1.74% (inactive) | inactive | inactive | inactive
29 | C=C(C)C(N)=O | inactive | inactive | inactive | inactive | inactive | inactive |  |  |  | inactive
30 | Cc1cccc(Nc2cc(Cl)nc(SCC(=O)O)n2)c1C | inactive | inactive | inactive | inactive | inactive | 61.1 µM (active) and inactive |  |  |  | inactive
31 | NC(N)=NC(N)=NCCc1ccccc1 |  | inactive | inactive | inactive | inactive | inactive | -11.7% (inactive) and -9.14% (inactive) | inactive | inactive | 5 µM (active) and 10 µM (active) and 8.71 µM (active)
32 | C[C@]12CC[C@@H]3c4ccc(O)cc4C[C@@H](CCCCCCCCCS(=O)CCCC(F)(F)C(F)(F)F)[C@H]3[C@@H]1CC[C@@H]2O (stereo partly drawn) | inactive | inactive |  | inactive | inactive |  |  |  |  | inactive
33 | O=[N+]([O-])c1ccc(O)cc1 | 44.7 µM (active) and 48.6 µM (active) | inactive | 56.6 µM (active) and 54.5 µM (active) and 48.6 µM (active) | inactive | 56.6 µM (active) and 61.1 µM (active) and 54.5 µM (active) | inactive |  |  |  | inactive
34 | NC(=O)N/N=C/c1ccc([N+](=O)[O-])o1 |  | inactive | inactive and 42.4 µM (active) and 29.8 µM (active) | inactive | inactive and 58.4 µM (active) | inactive and 7.7 µM (active) | -4.99% (inactive) | inactive |  | inactive
35 | CCCCOC(=O)CCCCCCCCC(=O)OCCCC | inactive | inactive | inactive | inactive | inactive | inactive |  |  |  | inactive
36 | OC[C@@H](O)[C@@H](O)[C@H](O)[C@H](O)CO |  | inactive | inactive | inactive | inactive | inactive | -0.524% (inactive) | inactive | inactive | inactive
37 | CCCCCCCCCCCCCCCCCC(=O)OCC(O)CO (stereo not drawn) |  | inactive | inactive | inactive | inactive | inactive | 0.317% (inactive) | inactive | inactive | inactive
38 | C=CC(=O)NC(C)(C)CS(=O)(=O)O | inactive | inactive | inactive | inactive | inactive | inactive |  |  |  | 49.2 µM (active) and inactive
